Data as given in PubChem BioAssay.
Calls of active or inactive are those of the source.

The molecules below were run against Homeobox protein Hox-A13 (Mus musculus) (UniProt Q62424) (assay: inhibitors of HoxA13-DNA binding, primary screen, biochemical, fluorescence polarization, labeled oligonucleotide (AID 1185)). Conditions: 15 min, higher = more signal, called active from +8 up or from −8 down.
Chain of Homeobox protein Hox-A13 (Mus musculus) (Q62424 whole entry, looked up): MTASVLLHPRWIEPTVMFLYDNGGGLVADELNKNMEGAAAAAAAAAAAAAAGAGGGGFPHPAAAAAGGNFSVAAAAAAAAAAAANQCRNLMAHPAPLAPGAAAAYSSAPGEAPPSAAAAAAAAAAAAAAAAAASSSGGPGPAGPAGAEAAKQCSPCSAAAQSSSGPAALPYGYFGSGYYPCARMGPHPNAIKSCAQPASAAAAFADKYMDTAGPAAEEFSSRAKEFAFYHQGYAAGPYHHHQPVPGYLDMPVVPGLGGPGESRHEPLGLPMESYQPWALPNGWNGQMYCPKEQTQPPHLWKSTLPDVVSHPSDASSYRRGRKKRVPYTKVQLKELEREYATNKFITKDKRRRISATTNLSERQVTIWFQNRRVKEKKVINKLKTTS

z-score, inactive:
COc1ccc(O[C@H]2C=C[C@@H](c3ccccc3)O[C@@H]2CON=C(C)CCC(=O)OC[C@H]2O[C@H](c3ccccc3)C=C[C@@H]2Oc2ccc(OC)cc2)cc1 -0.19
CO[C@@H]1COC(=O)CC=C[C@H](C)[C@H](OC)COC(=O)[C@H](C)NC(=O)CC=C[C@H]1C 0.189
CC(=O)OC[C@H]1O[C@@H](ON=C(C)CCN2CCCc3nc(C)c(C)cc32)[C@H](OC(C)=O)[C@@H](OC(C)=O)[C@@H]1OC(C)=O -5.84
Cc1ccc(S(=O)(=O)OC[C@H]2CN3[C@H](c4ccc(Br)cc4)[C@@H](C)CC[C@H]3C(=O)O2)cc1 -5.13
CON=C[C@@H](NS(=O)(=O)c1ccc(C)cc1)[C@H](C)C=CCC(=O)OC 1.12
CCOC(=O)C1=NO[C@@]2(C=C(Br)C3(OCCCO3)[C@H]3O[C@H]32)C1 0.14
O=C(NN=C1C[C@@H](O)[C@@H](O)[C@@H]2[C@@H]3C(=O)N(Cc4ccccc4)C(=O)[C@@H]3CC[C@@H]12)OCc1ccccc1 0.236
CO[C@@H]1COC(=O)CC=C[C@@H](C)[C@H](OC)COC(=O)[C@@H](C)COC(=O)CC=C[C@H]1C 0.372
O=C(NN=C1C[C@@H](O)[C@@H](O)[C@@H]2[C@@H]3C(=O)N(C4CCCCC4)C(=O)[C@@H]3CC[C@H]12)OCc1ccccc1 -5.03
O=c1n(Cc2cc3c(cc2Cl)OCO3)c(=O)n2n1CC[C@@H]1C(=NOC[C@@H](O)COCc3ccco3)[C@H]3O[C@H]3[C@@H](O)[C@@H]12 -0.786
O=C1C=C[C@@H](O)[C@@H]2[C@@H]3C(=O)N(c4ccc(F)cc4F)C(=O)[C@@H]3CC[C@@H]12 0.159
CCOC(=O)[C@H](CC(C)C)NC(=O)CCC1CC(OC(=O)NCc2cccc3ccccc23)CC2(CCCC(COC(=O)NCCCN3CCCC3=O)O2)O1 (some centres not stated) -4.61
COc1ccc(O[C@H]2C=C[C@@H](c3ccccc3)O[C@@H]2COC(=O)CCC(C)=NOC(C)CN2CCCc3nc(C)c(C)cc32)cc1 (some centres not stated) -5.13
O=C1CCCC=C1C(O)CCOC(c1ccccc1)(c1ccccc1)c1ccccc1 (configuration not stated) -4.61
C[C@H]1CC[C@H]2C(=O)OC(CO)CN2[C@@H]1c1ccc(Br)cc1 (some centres not stated) -0.52
CCOC(=O)[C@H](Cc1ccccc1)NC(=O)CCC1CC(OC(=O)NCc2ccc3c(c2)OCO3)CC2(CCCC(COC(=O)NCCc3ccccc3OC)O2)O1 (some centres not stated) -4
O=C1CCCC=C1C(CCc1ccccc1)OC(=O)c1ccc(Br)cc1 (configuration not stated) -1.88
COC(=O)CC=C[C@@H](C)[C@@H](C=NOC(C)CN1CCCc2nc(C)c(C)cc21)OC (some centres not stated) -1.24
CCOC(=O)[C@H](Cc1ccccc1)NC(=O)CCC1CC(OC(=O)NCc2ccc3c(c2)OCO3)CC2(CCCC(COC(=O)NCCC(C)C)O2)O1 (some centres not stated) -6.91
COc1ccc(COC(=O)NN=C2C[C@@H](O)[C@@H](O)[C@@H]3[C@@H]4C(=O)N(Cc5ccccc5)C(=O)[C@@H]4CC[C@H]23)cc1 -1.81
CCOC(=O)[C@H](Cc1ccccc1)NC(=O)CCC1CC(OC(=O)NCc2cccc3ccccc23)CC2(CCCC(COC(=O)NCCC(C)C)O2)O1 (some centres not stated) -5.99
C=CC[C@@H]1C=C[C@H](ON=C(C)CCN2CCc3nc(-c4ccccc4)c(-c4ccccc4)cc3C2)[C@@H](CO)O1 -5.72
CO[C@H]1COC(=O)[C@H](C)NC(=O)[C@@H](C)COC(=O)[C@H]2CCCN2C(=O)CC=C[C@H]1C 0.24
CCOC(=O)[C@H](CC(C)C)NC(=O)CCC1CC(OC(=O)NCc2ccc3c(c2)OCO3)CC2(CCCC(COC(=O)NCC(c3ccccc3)c3ccccc3)O2)O1 (some centres not stated) -6.66
CC(CCN1CCCCc2nc(C)c(C)cc21)=NO[C@@H](C)c1cn([C@H](CO)Cc2ccccc2)nn1 -4.4
CC(=O)OC[C@H]1OC(ON=CC[C@@H]2C=C[C@H](OC(C)=O)[C@@H](COC(C)=O)O2)[C@H](OC(C)=O)[C@@H](OC(C)=O)[C@@H]1OC(C)=O (some centres not stated) -2.22
CCOC(=O)NN=C1C[C@@H](O)[C@@H](O)[C@@H]2[C@@H]3C(=O)N(Cc4ccccc4)C(=O)[C@@H]3CC[C@H]12 -1.48
